SMILES strings stand for the structures. Inconclusive results are not listed. Where a call stands in place of a potency, no number is given. Values without a mark were called inactive. Active and inactive are the calls of the source. Calls follow the shape of the dose curve; as a rule, active = well fitted inhibition curve with a large enough effect; inconclusive = small, poorly fitted or top-dose-only effect; inactive = flat fitted curve, though single readings scatter.
Potency is read from the fitted curve at half-maximal effect.

The assay in a line: P-glycoprotein substrates identified in KB-8-5-11 adenocarcinoma cell line, qHTS therapeutic library screen (AID 1346987). Also: nearly all actives have a fitted effect of over 65% in size. Conditions: KB-8-5-11 (P-gp overexpressing) viability, CellTiter-Glo, 72 h; series mostly up to 44.5 µM. In short, it runs like this: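 Steps: plate 500 KB-8-5-11 cells/well in DMEM + 10% FCS (colchicine removed); pin compounds in dose-response; incubate 72 h, 37 degree C, 5% CO2; add CellTiter-Glo, 5 min; read luminescence.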
A general note: Quantitative high-throughput screening tests each substance at several concentrations.
Turning to `O=C(NNc1nc2cc(F)ccc2n2cccc12)c1cnccn1`, the Potency was 2.31 µM (active).

In the case of `C=C1CCC[C@]2(C)CC/C(=C(/CO)C(=O)OC)C[C@@H]12`, the Potency entry was “inactive”.

Turning to `O=C1C(c2[nH]c3ccc(S(=O)(=O)O)cc3c2O)=Nc2ccc(S(=O)(=O)O)cc21`, the Potency result was “inactive”.

Take `C/C=C/C1=CC2=C(CO1)C(=O)C(C)(OC(=O)c1c(C)cc(O)cc1OC)C(O)C2` (stereo unspecified): the Potency result was “inactive”.

Turning to `C=C[C@]1(C)C[C@@H](OC(=O)CO)[C@]2(C)[C@H](C)CC[C@]3(CCC(=O)[C@H]32)[C@@H](C)[C@@H]1O`, the Potency result is “inactive”.

As to `Nc1ncnc2c1c(-c1ccc(Cl)cc1)nn2-c1cccc(-c2cnnn2Cc2cccc(-c3ccccc3)c2)c1`, the Potency was 16.4 µM (active).

`CCC(C)C(=O)O[C@H]1[C@H](O)[C@@]2(COC(C)=O)C(CC1(C)C)C1=CCC3[C@@]4(C)CC[C@H](O[C@@H]5O[C@H](C(=O)O)[C@@H](O)[C@H](O)[C@H]5O)[C@@](C)(CO)C4CC[C@@]3(C)[C@]1(C)C[C@@H]2O` (stereo partly specified): the activity change, negative = cytotoxicity is -11.3% [at 9.29 µM].

Regarding `O=C(CCl)Nc1cccc(NC2=NS(=O)(=O)c3ccccc32)c1`, the Potency was 18.4 µM (active).

Regarding `CO/N=C(\C(=O)N[C@@H]1C(=O)N2C(C(=O)OCOC(=O)C(C)(C)C)=C(/C=C\c3scnc3C)CS[C@H]12)c1csc(N)n1`, the Potency result is “inactive”.

For the compound `O=C(Nc1ccc(CN2CCOCC2)cc1)c1ccc(-c2cccc(Cl)c2)o1`, the Potency is 16.4 µM (active).

On to `CN(C(=O)CO)c1c(I)c(C(=O)NCC(O)CO)c(I)c(C(=O)NCC(O)CO)c1I` (stereo unspecified), for which the Potency result is “inactive”.

With `CC(=O)Nc1cccc(-c2csc(Nc3cc(C)ccn3)n2)c1`, the Potency entry is “inactive”.

In the case of `O=C1c2ccc(Nc3ccc(F)cc3F)cc2CCc2ccc(OCC(O)CO)cc21` (stereo unspecified), the Potency was 14.6 µM (active).

With `CCn1c(=O)c(-c2ccc(Cl)cc2Cl)cc2cnc(Nc3ccc(N4CCNCC4)c(F)c3)nc21`, the Potency is 20.6 µM (active).

For `CCN1CCCC1CNC(=O)c1cc(S(=O)(=O)CC)ccc1OC` (stereo unspecified), the Potency entry was “inactive”.

Take `C/C=C(\C)[C@@H]1C(C)=C[C@@H]2[C@H]([C@@H]1/C=C/C=C/C(=O)O)[C@@H](C)CC[C@@H]2O`: the Potency was 11.4 µM (active).

With `COc1cc(C#N)ccc1S(=O)(=O)Nc1ccc2c(c1)cc(C)c(=O)n2C`, the Potency entry is “inactive”.

For `COc1cccc(-c2cc(F)ccc2C2Cc3nc(N)nc(C)c3C(=O)N2)n1` (stereo unspecified), the Potency was 0.0259 µM (active).

Turning to `O=C(Nc1nnc(-c2ccc3c(c2)OCCO3)o1)C1CCCCC1`, the Potency result is “inactive”.

For the compound `c1cc(-c2cnn3cc(-c4ccc(N5CCNCC5)cc4)cnc23)c2cccnc2c1`, the Potency was 5.17 µM (active).

Consider `Cc1cc2sc(NC(=O)Cc3ccccc3)nc2cc1Cl`, for which the Potency entry was “inactive”.

For `Cn1ncc2cc(-c3cnc(N)c(Cl)c3N3CCC4(CCNC4=O)CC3)ccc21`, the Potency entry was “inactive”.

Regarding `CC(C)CCNc1ncccc1C(=O)N1CCN(Cc2ccccc2)CC1`, the Potency result was “inactive”.

As for `COCc1c(Cl)ccc2c1CC[C@H]2c1ncc[nH]1`, the Potency entry was “inactive”.

On to `O=C(Cn1c(=O)sc2ccc(Cl)cc21)N1CCN(CCO)CC1`, for which the Potency entry was “inactive”.

As to `C[C@@H](N[C@H]1CCCC[C@@H]1NC(=O)c1ccc(Cl)cc1)c1cccc2ccccc12`, the Potency is 23.1 µM (active).

Take `COC(=O)C1=COC(O[C@@H]2O[C@H](CO[C@@H]3O[C@H](COC(=O)/C=C\c4ccc(O)cc4)[C@@H](O)[C@H](O)[C@H]3O)[C@@H](O)[C@H](O)[C@H]2O)C2C(CO)=CCC12` (stereo partly specified): the Potency result was “inactive”.

Take `CN(C)CCOC(C)(c1ccccc1)c1ccc(Cl)cc1` (stereo unspecified): the Potency was 16.4 µM (active).

As to `CC(C)C[C@@H]1NC(=O)[C@@H](Cc2ccccc2)NC(=O)C(CCCCCC(=O)C2CO2)NC(=O)[C@@H]2CCCCN2C1=O` (stereo partly specified), the Potency is 3.99 µM (active).

With `CCCCCCOC(=O)/N=C(\N)c1ccc(NCc2nc3cc(C(=O)N(CCC(=O)OCC)c4ccccn4)ccc3n2C)cc1`, the Potency entry was “inactive”.

`C[C@H]1CC[C@@]2(OC1)O[C@H]1CC3C4CC[C@H]5C[C@@H](O)CC[C@]5(C)C4=CC(=O)[C@]3(C)[C@H]1[C@@H]2C` (stereo partly specified): the Potency entry was “inactive”.

For `CN(C)[C@@H]1CCc2[nH]c3ccc(NC(=O)c4ccc(F)cc4)cc3c2C1`, the Potency result was “inactive”.

On to `OC(CN1CCCCC1)c1cc(-c2ccccc2)on1` (stereo unspecified), for which the Potency result was “inactive”.

Turning to `C=C1C(=O)OC2/C=C(\C)CC/C=C(\C)CC(OC(C)=O)C12` (stereo unspecified), the Potency result is “inactive”.

For `Cc1cc(C(=O)Nc2cc(Oc3ccc4nc(NC(=O)C5CC5)cn4n3)ccc2C)n(C)n1`, the Potency is 9.2 µM (active).

Take `C=C(C)C1CC(O)C(C)C12CC(O)C1(C)OC1C2O` (stereo unspecified): the Potency is 3.66 µM (active).

These data come from PubChem BioAssay (NCATS).
